Potency and cytotoxicity increase data for 39 compounds are collected here from PubChem BioAssay (Tox21).

Several values for one entry are separate records, joined by “and”; a condition that tells them apart may be missing. Equal entries are not always repeated. Records with an inconclusive call do not appear. A call without a number means that no potency is given here. A structure can be active in one record and inactive in another. Activity calls are given as the source filed them. Calls follow the shape of the dose curve; as a rule, active = well fitted curve in the direction sought with a large enough effect in the repeat runs; inconclusive = weak or mixed curves; inactive = no such curve, though single readings can be large; an effect the other way counts as inactive or inconclusive.
Potency is read from the fitted curve at half-maximal effect.

One assay in a line: qHTS RealTime-Glo MT Cell Viability Assay in HEK293 cells - 0 hour (AID 1224880). Also: nearly all actives have a fitted effect of over 45% in size. To be noted: RealTime-Glo luminescence; series mostly up to 76.8 µM. In outline: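 Nonlytic bioluminescent viability monitoring. HEK293 at 600 cells/well with reagent; 5 h settle; compound transfer by pintool; plates held at 37 C and read at set time points.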
Take `c1ccc2ncccc2c1`: the Potency entry is “inactive”.
Same read-out and setting: under `Cc1ccc(C)c(O)c1` stands “inactive”; under `CNC[C@H](O)c1ccc(O)c(O)c1`, “inactive”.
Turning to `O=C1OC2(c3ccccc31)c1cc(I)c(O)c(I)c1Oc1c2cc(I)c(O)c1I`, the Potency was 5.56 µM (active) [middle of 4 runs].
Still for that read-out and setting: the same measure for `CCOC(=O)C(C)Oc1ccc(Oc2cnc3cc(Cl)ccc3n2)cc1` (stereo not drawn): “inactive”; for `COc1ccc(C(=O)c2ccccc2O)c(O)c1`: “inactive”; for `CC(=O)Nc1ccc2c(c1)Cc1cc(NC(C)=O)ccc1-2`: “inactive”.
For the compound `CN(C)/N=N/c1nc[nH]c1C(N)=O`, the Potency entry is “inactive”.
The same measure, in the same setting: under `COc1ccc2nc(N)sc2c1` stands “inactive”; under `O=C(O)CCCC(=O)O`, “inactive”; under `CCCN1C=CN(C)C1`, “inactive”.
Still for that read-out and setting: under `NCCN` stands “inactive”.
Turning to `Cc1cccc(Nc2ccccc2C(=O)O)c1C`, the Potency entry was “inactive”.
The same measure, in the same setting: the same measure for `CN1CCOCC1`: “inactive”; for `Oc1c(Cl)ccc(Cl)c1Cl`: “inactive”.
On the same count and under the same terms, the same measure for `Clc1ccc(Sc2cc(Cl)c(Cl)cc2Cl)cc1`: “inactive”.
On the same count and under the same terms, under `CN(C)C` stands “inactive”.
On to `C=CCCCCCCCCCC`, for which the Potency entry was “inactive”.
On the same count and under the same terms, under `O=C(O)CCCCCCCCCCCC(=O)O` stands “inactive”; under `C[C@]12C=CC(=O)C=C1CC[C@H]1[C@@H]3C[C@@H](O)[C@](O)(C(=O)CO)[C@@]3(C)C[C@H](O)[C@@]12F`, “inactive”; under `O=C(O)COCCN1CCN(C(c2ccccc2)c2ccc(Cl)cc2)CC1` (stereo not drawn), “inactive”.
Still for that read-out and setting: under `NC[C@H](O)c1ccc(O)c(O)c1` stands “inactive”; under `CCCCCCCC/C=C\CCCCCCCC(=O)O`, “inactive”; under `CC(=O)OC(C)C`, “inactive”.
On the same count and under the same terms, under `CC(=O)Oc1c(C)c(C)c2c(c1C)CC[C@@](C)(CCC[C@H](C)CCC[C@H](C)CCCC(C)C)O2` stands “inactive”; under `C=CC(C)(O)CCC=C(C)C` (stereo not drawn), “inactive”; under `c1ccc2c(c1)ccc1ncccc12`, “inactive”.
For `C=CN1CCCC1=O`, the Potency result is “inactive”.
Same read-out and setting: the same measure for `O=[Se](O)O`: “inactive”; for `CC(C)(C)c1cccc(C(C)(C)C)c1O`: “inactive”.
Same read-out and setting: under `Cc1ccc(S(=O)(=O)O)cc1C` stands “inactive”; under `c1ccc2c(c1)ccc1cc3c(ccc4ccccc43)cc12`, “inactive”; under `COCCOCCOCCO`, “inactive”.
Still for that read-out and setting: the same measure for `Cc1ccc([N+](=O)[O-])c(C)c1`: “inactive”; for `CC(=O)[C@@]1(O)CC[C@H]2[C@@H]3C[C@H](C)C4=CC(=O)C=C[C@]4(C)[C@@]3(F)[C@@H](O)C[C@@]21C`: 5.49 µM (active) and 3.01 µM (active); for `OC[C@@H](O)[C@@H](O[C@@H]1O[C@H](CO)[C@H](O)[C@H](O)[C@H]1O)[C@H](O)[C@@H](O)CO`: “inactive”.
In the case of `OCCNCCO`, the Potency result is “inactive”.
The same measure, in the same setting: the same measure for `CC(C)[N+](C)(CCOC(=O)C1c2ccccc2Oc2ccccc21)C(C)C`: “inactive”; for `CC/C(=C(/CC)c1ccc(O)cc1)c1ccc(O)cc1`: “inactive”.

A short description of another assay: A CellTox Green Cytotoxicity Assay to monitor cytotoxicity in HEK293 cells - 32 hour (AID 1224881). Also: nearly all actives have a fitted effect of over 40% in size. Particulars: CellTox Green fluorescence; series mostly up to 76.8 µM. In outline: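 Cytotoxicity was tracked continuously in HEK293 cells by a DNA-binding dye excluded from viable cells. Compounds were transferred in DMSO 5 h after seeding; fluorescence was recorded at intervals up to 40 h.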
With `c1ccc2ncccc2c1`, the Potency entry is “inactive”.
On the same count and under the same terms, under `Cc1ccc(C)c(O)c1` stands “inactive”; under `CNC[C@H](O)c1ccc(O)c(O)c1`, “inactive”; under `O=C1OC2(c3ccccc31)c1cc(I)c(O)c(I)c1Oc1c2cc(I)c(O)c1I`, 11.8 µM (active) [middle of 4 runs].
In the case of `CCOC(=O)C(C)Oc1ccc(Oc2cnc3cc(Cl)ccc3n2)cc1` (stereo not drawn), the Potency result is “inactive”.
On the same count and under the same terms, the same measure for `CC(=O)Nc1ccc2c(c1)Cc1cc(NC(C)=O)ccc1-2`: “inactive”; for `CN(C)/N=N/c1nc[nH]c1C(N)=O`: “inactive”.
The same measure, in the same setting: the same measure for `COc1ccc2nc(N)sc2c1`: “inactive”; for `O=C(O)CCCC(=O)O`: “inactive”.
On the same count and under the same terms, the same measure for `CCCN1C=CN(C)C1`: “inactive”; for `NCCN`: “inactive”.
`Cc1cccc(Nc2ccccc2C(=O)O)c1C`: the Potency result was “inactive”.
For the compound `CN1CCOCC1`, the Potency entry was “inactive”.
On the same count and under the same terms, the same measure for `Oc1c(Cl)ccc(Cl)c1Cl`: “inactive”; for `Clc1ccc(Sc2cc(Cl)c(Cl)cc2Cl)cc1`: “inactive”.
In the case of `CN(C)C`, the Potency entry was “inactive”.
The same measure, in the same setting: under `C=CCCCCCCCCCC` stands “inactive”.
Same read-out and setting: the same measure for `O=C(O)CCCCCCCCCCCC(=O)O`: “inactive”; for `C[C@]12C=CC(=O)C=C1CC[C@H]1[C@@H]3C[C@@H](O)[C@](O)(C(=O)CO)[C@@]3(C)C[C@H](O)[C@@]12F`: “inactive”.
Still for that read-out and setting: under `O=C(O)COCCN1CCN(C(c2ccccc2)c2ccc(Cl)cc2)CC1` (stereo not drawn) stands “inactive”.
For `NC[C@H](O)c1ccc(O)c(O)c1`, the Potency result is “inactive”.
The same measure, in the same setting: under `CCCCCCCC/C=C\CCCCCCCC(=O)O` stands “inactive”; under `CC(=O)OC(C)C`, “inactive”; under `CC(=O)Oc1c(C)c(C)c2c(c1C)CC[C@@](C)(CCC[C@H](C)CCC[C@H](C)CCCC(C)C)O2`, “inactive”.
In the case of `C=CC(C)(O)CCC=C(C)C` (stereo not drawn), the Potency entry is “inactive”.
Same read-out and setting: under `c1ccc2c(c1)ccc1ncccc12` stands “inactive”; under `C=CN1CCCC1=O`, “inactive”.
With `O=[Se](O)O`, the Potency is 39 µM (active) and the cytotoxicity increase was -8.61% [at 15.8 µM] (inactive).
For the compound `CC(C)(C)c1cccc(C(C)(C)C)c1O`, the Potency is 53.7 µM (active) and inactive.
On to `Cc1ccc(S(=O)(=O)O)cc1C`, for which the Potency result was “inactive”.
The same measure, in the same setting: the same measure for `c1ccc2c(c1)ccc1cc3c(ccc4ccccc43)cc12`: “inactive”; for `COCCOCCOCCO`: “inactive”.
On the same count and under the same terms, under `Cc1ccc([N+](=O)[O-])c(C)c1` stands 30.9 µM (active) and inactive; under `CC(=O)[C@@]1(O)CC[C@H]2[C@@H]3C[C@H](C)C4=CC(=O)C=C[C@]4(C)[C@@]3(F)[C@@H](O)C[C@@]21C`, “inactive”.
The same measure, in the same setting: the same measure for `OC[C@@H](O)[C@@H](O[C@@H]1O[C@H](CO)[C@H](O)[C@H](O)[C@H]1O)[C@H](O)[C@@H](O)CO`: “inactive”; for `OCCNCCO`: “inactive”; for `CC(C)[N+](C)(CCOC(=O)C1c2ccccc2Oc2ccccc21)C(C)C`: “inactive”.
As for `CC/C(=C(/CC)c1ccc(O)cc1)c1ccc(O)cc1`, the Potency entry is “inactive”.
